Targets with a hit are over-represented here; the source holds about 7,900 in all. About 0.6% of all pairs of compound and target were hits.
Assays:
Assay in all cases: log2 fold change, soluble protein after heating vs DMSO (PISA); higher = thermal stabilisation; K562 cells, 10 uM, 30 min; active = over 0.2 and 3.5 SD of the protein, either way, in both replicates (recomputed)
IRAK-1-4 Inhibitor I = compound: C1COCCN1CCN2C3=CC=CC=C3N=C2NC(=O)C4=CC(=CC=C4)[N+](=O)[O-] [IRAK-1-4 Inhibitor I]
Summary of the method: (§1)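 K562 cells at 2×10^6 cells/mL were treated for 30 min with 10 μM compound, and aliquots were heated for 3 min over 48°C-58°C before pooling. Extraction used PBS with 0.5% NP-40 at 4°C, and soluble protein was the supernatant after 21,000xg for 90 min, measured by TMTpro 16plex LC-MS/MS with channel sums equalised. Thermal stability values, relative to control samples and from duplicates, are log2 fold changes.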

ibrutinib = compound: C=CC(=O)N1CCC[C@@H](n2nc(-c3ccc(Oc4ccccc4)cc3)c3c(N)ncnc32)C1 [ibrutinib]
Summary of the method: as §1

[1] = compound: CC(=O)c1cnc2ccc(-c3cc(Cl)c(O)c(Cl)c3)nc2c1N[C@H]1CC[C@H](CN(C)C)CC1
Summary of the method: as §1

ralimetinib = compound: CC(C)(C)Cn1c(N)nc2ccc(-c3[nH]c(C(C)(C)C)nc3-c3ccc(F)cc3)nc21 [ralimetinib]
Summary of the method: as §1

[2] = compound: CC(C)(O)CC(=O)NCCn1ccc2ncnc(Nc3ccc(Oc4cccc(C(F)(F)F)c4)c(Cl)c3)c21
Summary of the method: as §1

[3] = compound: CC(C)C1=C2N=C(C=C(N2N=C1)NCC3=CC=CC=C3)NCCCCCCN
Summary of the method: as §1

[4] = compound: CC(C)C[C@@H](C=O)NC(=O)[C@H](CC(C)C)NC(=O)[C@H](CC(C)C)NC(=O)OCc1ccccc1
Summary of the method: as §1

pinometostat = compound: CC(C)N(C[C@H]1O[C@@H](n2cnc3c(N)ncnc32)[C@H](O)[C@@H]1O)[C@H]1C[C@@H](CCc2nc3cc(C(C)(C)C)ccc3[nH]2)C1 [pinometostat]
Summary of the method: as §1

[5] = compound: CC1=C(C(CC(=O)N1)C2=CC=C(C=C2)C(F)(F)F)C(=O)NC3=C(C=C4C(=C3)C=NN4)F
Summary of the method: as §1

[6] = compound: CC1=C(C2=C(C=C1)C(=O)C3=CC=CC=C3N2CCCN)C
Summary of the method: as §1

[7] = compound: CC1=C(C=C(C=C1)NC(=O)C2=CC(=CC=C2)C(C)(C)C#N)NC3=CC4=C(C=C3)N=CN(C4=O)C
Summary of the method: as §1

[8] = compound: CC1=C(C=C(C=C1)NC(=O)C2=CC(=CC=C2)N(C)C)NC(=O)C3=CC=C(C=C3)O
Summary of the method: as §1

[9] = compound: CC1=CC=C(C=C1)SC2=C3C=C(SC3=CN=C2)C(=O)N
Summary of the method: as §1

[10] = compound: CC1=NC(=CC=C1)C2=C(N=C(N2)C(C)(C)C)C3=CC4=NC=CN=C4C=C3
Summary of the method: as §1

Nexturastat A = compound: CCCCN(Cc1ccc(C(=O)NO)cc1)C(=O)Nc1ccccc1 [Nexturastat A]
Summary of the method: as §1

vemurafenib = compound: CCCS(=O)(=O)Nc1ccc(F)c(C(=O)c2c[nH]c3ncc(-c4ccc(Cl)cc4)cc23)c1F [vemurafenib]
Summary of the method: as §1

[11] = compound: CCCS(=O)(=O)Nc1ccc(F)c(C(=O)c2c[nH]c3ncc(Cl)cc23)c1F
Summary of the method: as §1

[12] = compound: CCCc1cc(C)[nH]c(=O)c1CNC(=O)c1cc(-c2ccnc(N3CCN(C)CC3)c2)cc2c1cnn2C(C)C
Summary of the method: as §1

givinostat = compound: CCN(CC)Cc1ccc2cc(COC(=O)Nc3ccc(C(=O)NO)cc3)ccc2c1 [givinostat]
Summary of the method: as §1

barasertib = compound: CCN(CCCOc1ccc2c(Nc3cc(CC(=O)Nc4cccc(F)c4)[nH]n3)ncnc2c1)CCOP(=O)(O)O [barasertib]
Summary of the method: as §1

Measured: log2 fold change

WDHD1 (UniProt O75717)
inactive: IRAK-1-4 Inhibitor I -0.055 | ibrutinib 0.006 | [1] -0.087 | ralimetinib -0.038 | [2] -0.065 | [3] -0.125 | [4] 0 | pinometostat -0.03 | [5] -0.02 | [6] -0.063 | [7] 0.057 | [8] -0.043 | [9] 0.013 | [10] 0.072 | Nexturastat A -0.053 | vemurafenib 0.066 | [11] 0.095 | [12] 0.022 | givinostat 0.053 | barasertib 0.055

TRIM28 (UniProt Q13263)
UniProt Q13263, sequence (Q13263 whole entry, looked up): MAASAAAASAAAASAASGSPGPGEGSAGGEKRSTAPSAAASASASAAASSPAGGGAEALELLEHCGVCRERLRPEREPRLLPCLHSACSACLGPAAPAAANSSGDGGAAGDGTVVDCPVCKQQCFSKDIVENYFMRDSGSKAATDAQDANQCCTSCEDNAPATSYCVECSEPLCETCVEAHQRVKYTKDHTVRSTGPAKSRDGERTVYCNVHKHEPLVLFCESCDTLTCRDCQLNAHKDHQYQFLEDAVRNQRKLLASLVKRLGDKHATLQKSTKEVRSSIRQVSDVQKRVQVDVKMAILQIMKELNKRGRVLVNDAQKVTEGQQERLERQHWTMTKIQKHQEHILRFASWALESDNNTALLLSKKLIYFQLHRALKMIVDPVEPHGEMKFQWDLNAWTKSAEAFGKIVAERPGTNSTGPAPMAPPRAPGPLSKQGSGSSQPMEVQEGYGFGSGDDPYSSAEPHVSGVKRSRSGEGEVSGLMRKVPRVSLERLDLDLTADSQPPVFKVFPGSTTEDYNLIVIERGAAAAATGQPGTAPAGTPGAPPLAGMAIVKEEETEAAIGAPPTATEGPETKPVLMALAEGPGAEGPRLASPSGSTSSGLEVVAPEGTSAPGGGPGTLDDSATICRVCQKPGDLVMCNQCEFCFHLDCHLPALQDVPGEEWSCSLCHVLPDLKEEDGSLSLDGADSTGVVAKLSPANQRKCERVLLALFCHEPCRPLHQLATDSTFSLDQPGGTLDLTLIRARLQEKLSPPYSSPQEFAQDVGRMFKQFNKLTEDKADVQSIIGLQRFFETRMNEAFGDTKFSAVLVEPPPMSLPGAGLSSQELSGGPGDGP
inactive: IRAK-1-4 Inhibitor I -0.008 | ibrutinib -0.033 | [1] 0.052 | ralimetinib -0.003 | [2] -0.035 | [3] -0.087 | [4] 0.018 | pinometostat -0.056 | [5] -0.002 | [6] -0.152 | [7] 0.013 | [8] -0.049 | [9] 0.013 | [10] 0.041 | Nexturastat A -0.059 | vemurafenib 0.078 | [11] 0.075 | [12] 0.012 | givinostat 0.039 | barasertib 0.04

UBAP1 isoform 4 (UniProt Q9NZ09)
inactive: IRAK-1-4 Inhibitor I -0.058 | ibrutinib 0.07 | [1] -0.001 | ralimetinib -0.024 | [2] -0.044 | [3] -0.087 | [4] 0.107 | pinometostat 0.018 | [5] 0.184 | [6] -0.112 | [7] 0.082 | [8] -0.002 | [9] 0.135 | [10] -0.015 | Nexturastat A -0.049 | vemurafenib 0.005 | [11] 0.159 | [12] 0.018 | givinostat 0.13 | barasertib 0.033

TNNC2 (UniProt P02585)
UniProt P02585, sequence (P02585 whole entry, looked up): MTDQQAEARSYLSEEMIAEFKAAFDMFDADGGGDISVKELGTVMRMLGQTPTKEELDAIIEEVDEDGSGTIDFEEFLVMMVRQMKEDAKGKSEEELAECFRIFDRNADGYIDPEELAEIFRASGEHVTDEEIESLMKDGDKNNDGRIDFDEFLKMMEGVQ
inactive: IRAK-1-4 Inhibitor I 0.042 | ibrutinib 0.012 | [1] 0.004 | ralimetinib -0.068 | [2] 0 | [3] 0.116 | [4] 0.025 | pinometostat -0.067 | [5] -0.005 | [6] 0.114 | [7] -0.064 | [8] 0.037 | [9] 0.002 | [10] -0.024 | Nexturastat A -0.011 | vemurafenib 0 | [11] -0.016 | [12] -0.045 | givinostat -0.037 | barasertib -0.004

UQCR10 (UniProt Q9UDW1)
inactive: IRAK-1-4 Inhibitor I 0.036 | ibrutinib 0.019 | [1] -0.077 | ralimetinib -0.05 | [2] -0.056 | [3] 0.031 | [4] -0.127 | pinometostat -0.016 | [5] -0.008 | [6] 0.057 | [7] 0.103 | [8] -0.086 | [9] 0.069 | [10] -0.014 | Nexturastat A -0.049 | vemurafenib -0.042 | [11] -0.018 | [12] 0.007 | givinostat -0.05 | barasertib -0.042

UCHL5 (UniProt Q9Y5K5)
inactive: IRAK-1-4 Inhibitor I -0.041 | ibrutinib -0.051 | [1] -0.012 | ralimetinib 0.03 | [2] -0.028 | [3] -0.161 | [4] 0.054 | pinometostat -0.004 | [5] -0.004 | [6] -0.018 | [7] 0.014 | [8] -0.07 | [9] 0.019 | [10] 0.053 | Nexturastat A 0.048 | vemurafenib 0.075 | [11] 0.08 | [12] 0.003 | givinostat 0.057 | barasertib 0.024

TTC38 (UniProt Q5R3I4)
active: [6] 0.801 | Nexturastat A 1.05 | givinostat 0.938
inactive: IRAK-1-4 Inhibitor I 0.129 | ibrutinib -0.048 | [1] 0.023 | ralimetinib 0.017 | [2] -0.204 | [3] -0.06 | [4] -0.195 | pinometostat 0.027 | [5] -0.081 | [7] -0.039 | [8] 0.405 | [9] 0.127 | [10] 0.019 | vemurafenib 0.031 | [11] 0.012 | [12] 0.141 | barasertib 0.023

WASHC2C, A0A096LPC5
WASHC2C, A0A096LPC5, sequence (A0A096LPC5 whole entry, looked up): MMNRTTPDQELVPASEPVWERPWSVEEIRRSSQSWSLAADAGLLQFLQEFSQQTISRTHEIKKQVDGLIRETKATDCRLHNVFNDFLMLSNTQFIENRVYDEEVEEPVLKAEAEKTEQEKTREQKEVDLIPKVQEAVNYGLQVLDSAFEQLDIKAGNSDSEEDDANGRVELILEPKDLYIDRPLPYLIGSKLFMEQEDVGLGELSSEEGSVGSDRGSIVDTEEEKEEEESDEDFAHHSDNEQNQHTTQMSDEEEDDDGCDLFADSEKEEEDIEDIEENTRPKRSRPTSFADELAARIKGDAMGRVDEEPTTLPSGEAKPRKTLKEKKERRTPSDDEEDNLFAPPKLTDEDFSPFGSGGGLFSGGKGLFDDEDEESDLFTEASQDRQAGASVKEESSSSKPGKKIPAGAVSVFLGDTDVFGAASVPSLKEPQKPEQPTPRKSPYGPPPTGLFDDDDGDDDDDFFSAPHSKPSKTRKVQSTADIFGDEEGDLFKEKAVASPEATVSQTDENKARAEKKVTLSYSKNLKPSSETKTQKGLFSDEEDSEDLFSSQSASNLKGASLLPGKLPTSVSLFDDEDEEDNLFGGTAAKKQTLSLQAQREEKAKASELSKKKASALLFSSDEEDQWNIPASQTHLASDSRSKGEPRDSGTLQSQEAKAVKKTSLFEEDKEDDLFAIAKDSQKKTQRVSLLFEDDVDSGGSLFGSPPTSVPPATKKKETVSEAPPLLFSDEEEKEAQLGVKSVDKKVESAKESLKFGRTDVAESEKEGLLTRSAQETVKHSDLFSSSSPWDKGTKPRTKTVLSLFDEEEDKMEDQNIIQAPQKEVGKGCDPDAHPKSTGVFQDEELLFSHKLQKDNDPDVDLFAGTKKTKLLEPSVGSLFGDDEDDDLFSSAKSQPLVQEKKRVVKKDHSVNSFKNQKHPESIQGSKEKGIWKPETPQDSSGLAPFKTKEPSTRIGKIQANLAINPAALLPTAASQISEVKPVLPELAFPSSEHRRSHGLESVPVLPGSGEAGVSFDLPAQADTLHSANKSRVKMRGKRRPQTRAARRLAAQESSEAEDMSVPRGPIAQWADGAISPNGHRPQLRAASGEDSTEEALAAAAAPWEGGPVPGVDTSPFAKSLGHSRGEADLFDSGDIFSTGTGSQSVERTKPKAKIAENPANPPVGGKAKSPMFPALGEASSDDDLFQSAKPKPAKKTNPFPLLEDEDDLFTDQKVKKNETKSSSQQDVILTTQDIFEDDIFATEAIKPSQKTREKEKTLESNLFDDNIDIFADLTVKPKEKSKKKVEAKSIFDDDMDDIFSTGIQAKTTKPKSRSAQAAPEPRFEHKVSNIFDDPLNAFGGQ
inactive: IRAK-1-4 Inhibitor I 0.01 | ibrutinib -0.005 | [1] -0.159 | ralimetinib -0.035 | [2] 0.085 | [3] -0.214 | [4] 0.057 | pinometostat 0.008 | [5] -0.033 | [6] -0.125 | [7] -0.059 | [8] 0.062 | [9] -0.107 | [10] -0.041 | Nexturastat A 0 | vemurafenib 0.039 | [11] -0.206 | [12] -0.101 | givinostat -0.012 | barasertib -0.037

TRAPPC8 (UniProt Q9Y2L5)
UniProt Q9Y2L5, sequence (Q9Y2L5 whole entry, looked up): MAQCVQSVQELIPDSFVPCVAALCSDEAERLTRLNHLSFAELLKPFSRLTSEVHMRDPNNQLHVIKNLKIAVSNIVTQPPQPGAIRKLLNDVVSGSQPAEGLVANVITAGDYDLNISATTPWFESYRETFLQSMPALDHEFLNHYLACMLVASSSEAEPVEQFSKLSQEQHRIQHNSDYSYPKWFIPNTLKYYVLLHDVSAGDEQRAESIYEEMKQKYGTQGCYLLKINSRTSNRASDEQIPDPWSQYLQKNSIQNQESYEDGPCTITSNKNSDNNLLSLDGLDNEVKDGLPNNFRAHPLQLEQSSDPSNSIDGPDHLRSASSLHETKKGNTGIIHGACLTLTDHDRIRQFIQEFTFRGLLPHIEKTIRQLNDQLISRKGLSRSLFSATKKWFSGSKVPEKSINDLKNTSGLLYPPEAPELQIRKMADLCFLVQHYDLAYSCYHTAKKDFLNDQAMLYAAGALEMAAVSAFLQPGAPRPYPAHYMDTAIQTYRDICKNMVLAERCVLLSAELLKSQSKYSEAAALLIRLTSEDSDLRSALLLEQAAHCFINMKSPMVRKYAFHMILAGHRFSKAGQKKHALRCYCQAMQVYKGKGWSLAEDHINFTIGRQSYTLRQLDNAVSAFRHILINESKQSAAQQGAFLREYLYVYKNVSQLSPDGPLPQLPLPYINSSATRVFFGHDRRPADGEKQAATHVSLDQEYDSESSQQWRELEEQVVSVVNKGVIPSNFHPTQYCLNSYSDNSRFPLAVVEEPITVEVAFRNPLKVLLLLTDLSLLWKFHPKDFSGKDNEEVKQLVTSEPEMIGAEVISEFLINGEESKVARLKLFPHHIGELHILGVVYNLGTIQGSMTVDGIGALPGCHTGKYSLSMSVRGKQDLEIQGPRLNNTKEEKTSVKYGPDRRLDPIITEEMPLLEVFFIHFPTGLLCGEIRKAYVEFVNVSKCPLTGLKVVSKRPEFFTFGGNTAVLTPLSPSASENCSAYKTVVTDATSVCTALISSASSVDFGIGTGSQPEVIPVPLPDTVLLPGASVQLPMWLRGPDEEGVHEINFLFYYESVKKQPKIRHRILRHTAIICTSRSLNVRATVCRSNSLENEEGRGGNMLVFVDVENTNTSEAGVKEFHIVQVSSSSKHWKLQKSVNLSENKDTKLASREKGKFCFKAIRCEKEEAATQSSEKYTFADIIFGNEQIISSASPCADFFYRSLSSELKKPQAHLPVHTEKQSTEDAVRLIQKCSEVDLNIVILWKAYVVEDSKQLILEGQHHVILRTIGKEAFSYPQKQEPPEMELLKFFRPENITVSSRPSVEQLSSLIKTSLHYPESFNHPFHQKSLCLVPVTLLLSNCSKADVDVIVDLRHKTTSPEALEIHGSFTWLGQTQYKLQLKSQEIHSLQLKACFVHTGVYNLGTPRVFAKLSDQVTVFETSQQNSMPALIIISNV
inactive: IRAK-1-4 Inhibitor I -0.02 | ibrutinib 0.015 | [1] -0.02 | ralimetinib 0.011 | [2] -0.056 | [3] -0.071 | [4] 0.044 | pinometostat 0.072 | [5] 0.002 | [6] 0.003 | [7] 0.079 | [8] -0.036 | [9] -0.009 | [10] -0.022 | Nexturastat A 0.024 | vemurafenib 0.026 | [11] 0.066 | [12] 0.012 | givinostat 0.066 | barasertib 0.033

WASH2P (UniProt Q6VEQ5)
inactive: IRAK-1-4 Inhibitor I 0.001 | ibrutinib -0.049 | [1] 0.052 | ralimetinib 0.022 | [2] 0.048 | [4] 0.025 | pinometostat -0.016 | [5] -0.022 | [6] 0.026 | [7] -0.001 | [8] -0.034 | [9] 0.019 | [10] 0 | Nexturastat A 0.139 | vemurafenib 0.03 | [11] -0.01 | [12] 0.026 | givinostat -0.007 | barasertib 0.043
active: [3] -0.234

UBIAD1 (UniProt Q9Y5Z9)
inactive: IRAK-1-4 Inhibitor I 0.012 | ibrutinib -0.009 | [1] -0.055 | ralimetinib -0.032 | [3] -0.069 | [4] 0.029 | pinometostat -0.104 | [5] -0.04 | [6] 0.047 | [7] -0.03 | [8] 0.059 | [9] 0.004 | [10] 0.015 | vemurafenib 0.07 | [11] 0.093 | [12] 0.023 | givinostat 0.043 | barasertib 0.023

TMEM164 (UniProt Q5U3C3)
inactive: IRAK-1-4 Inhibitor I 0.057 | ibrutinib -0.036 | [1] -0.088 | [2] -0.025 | [3] -0.309 | pinometostat -0.073 | [5] -0.08 | [6] 0.066 | [7] 0.288 | [9] 0.05 | [10] -0.047 | Nexturastat A -0.142 | vemurafenib -0.083 | [11] 0.078 | [12] -0.305 | givinostat -0.038 | barasertib -0.095

UNC119B (UniProt A6NIH7)
inactive: IRAK-1-4 Inhibitor I 0.113 | ibrutinib 0.08 | [1] 0.028 | ralimetinib 0.014 | [3] 0.272 | [4] 0.088 | pinometostat 0.126 | [5] -0.048 | [6] -0.047 | [7] 0.293 | [8] -0.057 | [9] 0.241 | [10] -0.017 | vemurafenib 0.023 | [11] -0.047 | [12] -0.108 | givinostat 0.12 | barasertib -0.029

UBA52 (UniProt P62987)
inactive: IRAK-1-4 Inhibitor I -0.098 | ibrutinib 0.091 | [1] 0.21 | ralimetinib 0.139 | [2] 0.107 | [3] 0.044 | [4] 0.147 | pinometostat 0.358 | [6] -0.532 | [7] -0.046 | [8] 0.024 | [9] -0.107 | [10] -0.16 | Nexturastat A 0.281 | vemurafenib -0.212 | [11] -0.165 | [12] 0.205 | givinostat -0.06 | barasertib 0.044

WASHC2A (UniProt Q641Q2)
UniProt Q641Q2, sequence (Q641Q2 whole entry, looked up): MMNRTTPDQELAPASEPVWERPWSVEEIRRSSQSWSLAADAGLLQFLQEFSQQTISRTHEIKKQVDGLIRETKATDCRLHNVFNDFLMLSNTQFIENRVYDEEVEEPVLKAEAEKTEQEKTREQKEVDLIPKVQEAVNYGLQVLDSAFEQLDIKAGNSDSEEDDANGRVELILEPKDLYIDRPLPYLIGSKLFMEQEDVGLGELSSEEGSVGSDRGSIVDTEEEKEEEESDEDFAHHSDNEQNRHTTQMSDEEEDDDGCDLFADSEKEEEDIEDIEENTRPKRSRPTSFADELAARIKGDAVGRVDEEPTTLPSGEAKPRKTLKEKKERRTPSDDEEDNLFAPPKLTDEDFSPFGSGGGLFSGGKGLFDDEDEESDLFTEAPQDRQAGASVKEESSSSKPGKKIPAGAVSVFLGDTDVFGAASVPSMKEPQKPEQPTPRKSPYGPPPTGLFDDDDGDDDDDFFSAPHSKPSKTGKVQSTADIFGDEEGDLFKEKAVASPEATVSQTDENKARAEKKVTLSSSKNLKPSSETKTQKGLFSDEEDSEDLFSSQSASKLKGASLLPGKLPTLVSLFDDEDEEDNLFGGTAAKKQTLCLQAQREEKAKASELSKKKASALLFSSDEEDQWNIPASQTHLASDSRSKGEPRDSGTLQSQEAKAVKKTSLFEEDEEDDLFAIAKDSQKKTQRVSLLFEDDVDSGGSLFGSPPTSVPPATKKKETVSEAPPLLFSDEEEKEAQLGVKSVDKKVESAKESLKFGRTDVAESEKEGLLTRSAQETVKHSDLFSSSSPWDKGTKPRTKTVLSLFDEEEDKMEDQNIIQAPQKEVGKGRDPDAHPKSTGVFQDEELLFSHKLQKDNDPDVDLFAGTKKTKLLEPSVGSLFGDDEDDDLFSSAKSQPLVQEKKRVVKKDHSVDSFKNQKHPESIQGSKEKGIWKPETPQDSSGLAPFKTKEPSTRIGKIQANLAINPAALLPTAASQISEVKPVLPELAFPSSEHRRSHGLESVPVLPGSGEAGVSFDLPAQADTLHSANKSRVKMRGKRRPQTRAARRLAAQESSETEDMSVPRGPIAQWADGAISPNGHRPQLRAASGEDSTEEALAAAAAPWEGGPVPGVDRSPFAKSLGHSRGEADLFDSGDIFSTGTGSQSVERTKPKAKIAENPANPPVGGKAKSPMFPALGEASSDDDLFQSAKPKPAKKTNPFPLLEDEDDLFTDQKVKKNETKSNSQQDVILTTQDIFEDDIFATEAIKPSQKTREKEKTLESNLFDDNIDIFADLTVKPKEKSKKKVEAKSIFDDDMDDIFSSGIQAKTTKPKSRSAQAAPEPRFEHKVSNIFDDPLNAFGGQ
inactive: IRAK-1-4 Inhibitor I -0.002 | ibrutinib -0.013 | [1] 0.054 | ralimetinib 0.013 | [2] 0.047 | [4] 0.025 | pinometostat 0.033 | [5] -0.004 | [6] -0.044 | [7] -0.053 | [8] -0.012 | [9] -0.039 | [10] -0.014 | Nexturastat A 0.004 | vemurafenib -0.041 | [11] -0.005 | [12] 0.085 | givinostat 0.004 | barasertib 0.032
active: [3] -0.266

UCHL5 isoform 3 (UniProt Q9Y5K5)
inactive: IRAK-1-4 Inhibitor I -0.012 | ibrutinib -0.222 | [1] -0.021 | ralimetinib 0.006 | [2] -0.357 | [3] -0.143 | [4] 0.077 | pinometostat -0.044 | [5] 0.068 | [6] 0.028 | [7] -0.09 | [8] -0.145 | [9] 0.048 | [10] -0.213 | Nexturastat A 0.07 | vemurafenib -0.02 | [11] 0.243 | [12] 0.047 | givinostat 0.056 | barasertib 0.048
